Results from the supplement of paper PMC6658780.
Counter-ions that a name gives are not always drawn. ± gives the standard deviation of the averaged measurements.

Test system: Escherichia coli ATCC BAA-2469
Assay: percent growth inhibition of drug + antibiotic vs DMSO control; higher = more growth inhibition
Experimental: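 Prestwick drugs tested at 20 uM and 7 uM with an antibiotic at 0.125x MIC (16 mg/L when MIC >128 mg/L) against E. coli ATCC BAA-2469 (NDM-1) in CAMHB, 384-well plates, duplicate runs. Percent growth inhibition was computed from OD600 (24 h minus 0 h) relative to DMSO wells. Drug + DMSO-only wells are also given. […]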

[1] = antibiotic (0.125x MIC): ciprofloxacin, 7 µM
[2] = antibiotic (0.125x MIC): ciprofloxacin, 20 µM
[3] = antibiotic (0.125x MIC): gentamicin, 7 µM
[4] = antibiotic (0.125x MIC): gentamicin, 20 µM
[5] = antibiotic (0.125x MIC): meropenem, 7 µM
[6] = antibiotic (0.125x MIC): meropenem, 20 µM

SMILES	percent growth inhibition [1]	percent growth inhibition [2]	percent growth inhibition [3]	percent growth inhibition [4]	percent growth inhibition [5]	percent growth inhibition [6]
CN(C)c1ccc(O)c2c1C[C@H]1C[C@H]3[C@H](N(C)C)C(O)=C(C(N)=O)C(=O)[C@@]3(O)C(O)=C1C2=O [Minocycline hydrochloride]	36.9 ± 6.3%	101 ± 3.3%	38.6 ± 5.5%	84.6 ± 15%	–	–
O=C(N[C@H](CO)[C@H](O)c1ccc([N+](=O)[O-])cc1)C(Cl)Cl [Chloramphenicol]	18.4 ± 4.5%	92.4 ± 9.2%	38.6 ± 9.3%	102 ± 3.6%	40.2 ± 7%	89.3 ± 10%
Oc1c(I)cc(Cl)c2cccnc12 [Clioquinol]	7.92 ± 1.7%	61.08 ± 0.34%	12.9 ± 5.2%	88.9 ± 10%	7.81 ± 2.7%	–
O=C1NCCN1c1ncc([N+](=O)[O-])s1 [Niridazole]	45 ± 5.1%	86.8 ± 14%	30.939 ± 0.024%	99.9 ± 3.3%	42.4 ± 9.2%	85.3 ± 15%
CC(=O)OC[C@H]1O[C@@H]([S-])[C@H](OC(C)=O)[C@@H](OC(C)=O)[C@@H]1OC(C)=O.CCP(CC)CC.[Au+] [Auranofin]	9.1 ± 0.77%	19.5 ± 6.6%	–	–	7.8 ± 5.3%	19.3 ± 14%
COC(=O)N/N=C/c1c[n+]([O-])c2ccccc2[n+]1[O-] [Carbadox]	35.21 ± 0.15%	68.9 ± 6.1%	46.5 ± 17%	85 ± 3.9%	39.9 ± 16%	78.3 ± 7.7%
OC(CCN1CCCC1)(c1ccccc1)C1CCCCC1 (stereo not given) [Procyclidine hydrochloride]	10.9 ± 16%	8.13 ± 9.2%	–	–	–	–
Nc1nc(O)c2ncn(CCC(CO)CO)c2n1 [Penciclovir]	7.81 ± 16%	-2.9 ± 7.2%	–	–	–	–
CCOC(=O)c1ccc(OC(=O)CCCCCNC(=N)N)cc1 [Gabexate mesilate]	–	–	4.82 ± 3.7%	–	–	–
CO[C@H]1/C=C/O[C@@]2(C)Oc3c(C)c(O)c4c(c3C2=O)C2=NC3(CCN(CC(C)C)CC3)NC2=C(NC(=O)/C(C)=C\C=C\[C@H](C)[C@H](O)[C@@H](C)[C@@H](O)[C@@H](C)[C@H](OC(C)=O)[C@@H]1C)C4=O [Rifabutin]	–	–	86.11 ± 0.8%	114 ± 20%	97.8 ± 1.9%	111 ± 12%
